Screening data deposited in PubChem BioAssay by Sanford-Burnham Center for Chemical Genomics.
Compounds with a hit are over-represented: about 2% of the library has one in this group of screens.
APOBEC3G inh – blocks human APOBEC3G single-stranded DNA deamination; Q9HC16; recombinant A3G, ssDNA deamination FAM/TAMRA fluorescence; inhibition, % at 20 µM; 0.28% of 330,000 active;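 active means inhibition of at least 40% at 20 µM, with no more than 30% in the related APOBEC3A deaminase screen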;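 further: plate controls were DMSO wells with A3G for no effect and wells lacking A3G enzyme for full effect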
Target sequence (Q9HC16 whole entry, looked up): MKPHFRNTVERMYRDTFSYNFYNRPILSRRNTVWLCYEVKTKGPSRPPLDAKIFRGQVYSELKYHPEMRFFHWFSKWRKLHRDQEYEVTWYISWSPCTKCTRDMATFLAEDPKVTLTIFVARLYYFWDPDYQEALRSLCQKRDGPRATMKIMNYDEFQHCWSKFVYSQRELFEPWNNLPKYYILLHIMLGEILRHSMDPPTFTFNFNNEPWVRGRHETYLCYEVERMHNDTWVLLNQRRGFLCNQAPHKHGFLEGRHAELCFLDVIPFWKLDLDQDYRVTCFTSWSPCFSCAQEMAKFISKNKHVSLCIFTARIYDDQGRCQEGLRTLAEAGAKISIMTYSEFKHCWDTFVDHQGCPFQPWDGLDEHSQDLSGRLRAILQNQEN
Neddylation inh – inhibitors of human cullin neddylation. P61081+Q13564. TR-FRET cullin neddylation, biochemical. inhibition, % at 25 µM. 0.58% of 360,000 active. AID 651699; in the data active means inhibition above about 36%
NPR1 activator – GC-A (human) enzyme activation. HEK293 GC-A cells, cGMP TR-FRET, EC30 ANP; 0% at EC30 ANP, 100% saturating ANP. activation, % at 10 µM. 0.14% of 370,000 active. P16066; in the data active means activation above about 40%
GC-B act – GC-B (human) receptor activation. P20594. HEK293-GC-B cells, CNP EC30, cGMP TR-FRET; 0% at EC30 CNP, 100% saturating CNP. activation, % at 10 µM. 0.11% of 370,000 active;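 active means activation at 10 µM reaching about 35% in either raw or pattern-adjusted values, limit read from the data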
A3A deaminase – inhibitors of human APOBEC3A DNA deaminase; P31941; inhibition, % at 20 µM; 0.41% of 330,000 active; recombinant A3A, FAM/TAMRA ssDNA deamination fluorescence; AID 493011;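 active means at least 40% inhibition at 20 µM here, with at most 30% in a related deaminase screen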;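 further: plate controls were A3A with DMSO for no effect and wells lacking A3A enzyme for full effect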
Target sequence (P31941 whole entry, looked up): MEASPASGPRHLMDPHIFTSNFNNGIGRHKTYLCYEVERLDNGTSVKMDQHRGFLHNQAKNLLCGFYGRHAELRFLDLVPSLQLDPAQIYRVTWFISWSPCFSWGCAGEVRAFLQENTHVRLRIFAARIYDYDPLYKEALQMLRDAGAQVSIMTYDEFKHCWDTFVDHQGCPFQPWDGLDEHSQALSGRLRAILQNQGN
PfGluPho inh – PfG6PD (Plasmodium falciparum) enzyme inhibition. PfGluPho enzyme, NADPH resazurin-diaphorase fluorescence. inhibition, % at 20 µM. 0.78% of 350,000 active. AID 504690;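 active means inhibition reaching at least a set limit at 20 µM in the primary screen, cut at about 59% in these data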;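 further: 0% = DMSO wells with substrate and 100% = DMSO wells lacking glucose-6-phosphate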
A3A conf – APOBEC3A (human) deaminase inhibition, confirmed. shares compounds with A3A deaminase. recombinant A3A, ssDNA deaminase UDG fluorescence assay. inhibition, % at 20 µM. 63% of 1,400 active;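 active means inhibition reaching a set limit, 80% of the first screen's cutoff, at 20 µM in any replicate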;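 further: plate controls were DMSO wells with A3A for no effect and wells lacking A3A enzyme for full effect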
UDG ctr A3A – counter-screen for APOBEC3A inhibitors: UDG | AID 504714 | UDG counterscreen, FAM/TAMRA uracil oligo fluorescence | shares compounds with A3A deaminase | 1,000 tested, under 10 active | inhibition, % at 20 µM; call rule not given here
An asterisk follows results filed as active; nt = no result given.

SMILES | APOBEC3G inh | Neddylation inh | NPR1 activator | GC-B act | A3A deaminase | PfGluPho inh | A3A conf | UDG ctr A3A
CCn1c(C)[n+](CCOCC[n+]2c(C)n(CC)c3cc(Cl)c(Cl)cc32)c2cc(Cl)c(Cl)cc21 | 29 | -8 | 5 | -1 | 78* | 23 | 88* | -2
O=C(CSc1nnnn1-c1ccccc1)N1CCc2ccccc21 | 17 | 3 | 0 | 1 | 41* | 16 | 62* | -2
COC(=O)[C@]12C[C@H](CC(=O)NCc3ccc(C)o3)C(=O)N(Cc3ccco3)C1=C[C@H](C1CCCC1)O[C@@H]2C | nt | nt | -8 | -5 | nt | nt | nt | nt
O=C(OCc1cn(Cc2ccc(F)c(F)c2)nn1)N1CCOCC1 | nt | nt | -2 | -2 | nt | nt | nt | nt
CCCC(=O)OC[C@H]1CN(C2CCCC2)S(=O)(=O)c2c(Oc3ccc(F)cc3OC)cccc2O1 | nt | nt | -2 | -2 | nt | nt | nt | nt
COC(CNC(=O)[C@H](Cc1c[nH]c2ccccc12)NC1(C(=O)NC(c2ccccc2)c2ccccc2)CCCCC1)OC | nt | nt | -17 | -17 | nt | nt | nt | nt
CCCCN=Cc1c(C)[nH]n(-c2ccccc2)c1=S | 22 | -10 | 1 | -1 | 2 | 57 | nt | nt
CCC(C)c1ccc(S(=O)(=O)N2CCN(CC(O)COCC3CCCO3)CC2)cc1 (configuration not stated) | -9 | 13 | 1 | 3 | 55* | -11 | -11 | 1
CSc1ccccc1NC(=O)CN(C)CC(=O)c1[nH]c(C)c(C(C)=O)c1C | 19 | 0 | -1 | -1 | 68* | 23 | 50* | -1
O=C(O)c1ccc(CSc2n[nH]c(-c3ccco3)n2)cc1 | 26 | 2 | 0 | -2 | 85* | -14 | 59* | 1
CCOc1ccc(N(CC(=O)Nc2ccccc2)S(C)(=O)=O)cc1 | 9 | -5 | 1 | 2 | 43* | 8 | 64* | -4
CSc1nc(-c2ccco2)nn1C(=O)Cc1ccccc1 | -3 | -2 | 2 | -2 | 94* | -6 | -2 | -3
CC(C)N1CCc2c(sc(NC(=O)c3ccc(C(=O)c4ccccc4)cc3)c2C(N)=O)C1 | -2 | -6 | 6 | -1 | 0 | 12 | nt | nt
CC1(C)CC1C(=O)Nc1ccc([N+](=O)[O-])cc1Br (configuration not stated) | -1 | -16 | 0 | 3 | 3 | -9 | nt | nt
O=[N+]([O-])c1ccc(S(=O)(=O)NCC(c2ccco2)N2CCc3ccccc3C2)cc1 (configuration not stated) | -7 | -13 | -1 | -3 | 77* | 9 | -2 | -3
CCn1c(SCC(=O)N2CCc3ccccc32)nnc1-c1ccncc1 | 20 | 4 | 0 | -4 | 49* | 28 | 27 | nt
CCCCCCCC[n+]1c(C)n(-c2ccccc2)c2ccc(NC(C)=O)cc21 | 13 | 26 | 4 | 1 | 42* | 4 | 70* | -3
COc1ccc(NC(=O)/C(C#N)=C\c2ccc(Br)o2)cc1 | 21 | -12 | -1 | -3 | 71* | -31 | 42* | -2
O=C(NC1=N[C@@]2(C=C3CCCCC3n3c(=O)n(-c4ccccc4)c(=O)n32)[C@H](Cc2ccccc2)N1Cc1ccccc1)c1ccccc1 (some centres not stated) | nt | nt | -2 | 3 | nt | nt | nt | nt
CC(=O)N1CCN(c2nc(CC(C)C)c3c(c2C#N)CCC3)CC1 | -11 | nt | 2 | 2 | -6 | -3 | nt | nt
COc1ccc(OC)c(/C=C/C(=O)OCC(=O)Nc2ccc(Cl)c(S(=O)(=O)N(C)C)c2)c1 | 0 | nt | 4 | 1 | -1 | 0 | nt | nt
CCOc1ccc(NC(=O)c2cc3ccccc3cc2O)cc1 | 13 | 18 | 3 | 1 | 63* | -17 | 52* | -3
Cc1c[nH]c2cccc(-c3ccc4c(c3)OCO4)c12 | nt | nt | -1 | -1 | nt | nt | nt | nt
CCCC1CCC2(CC1)CCC2OC(=O)Nc1ccc2c(c1)OCO2 (configuration not stated) | nt | nt | 1 | -5 | nt | nt | nt | nt
Cc1ccc(S(=O)(=O)c2ccc([N+](=O)[O-])cn2)cc1 | -5 | 1 | 9 | 4 | 0 | 24 | nt | nt
SMILES | APOBEC3G inh | Neddylation inh | NPR1 activator | GC-B act | A3A deaminase | PfGluPho inh | A3A conf | UDG ctr A3A
CN(Cc1ccccc1)C1=CC(=[N+]2CCCCC2)CC(C)(C)C1 | 20 | 2 | 3 | 2 | 68* | -8 | 73* | -2
Fc1ccccc1/C=N/n1cc(-c2ccccc2)[nH]c1=S | -8 | 5 | -1 | 5 | -5 | 48 | nt | nt
CC1(C)CC(=O)N(CC(=O)N2CCN(c3cccc(C(F)(F)F)c3)CC2)c2ccccc2S1(=O)=O | nt | nt | 4 | -5 | nt | nt | nt | nt
O=C(CNC(=O)C1COc2ccccc2O1)N/N=C\c1ccc(Br)cc1 (configuration not stated) | -8 | 0 | -3 | -4 | -3 | -3 | nt | nt
C[N+]1=C2CCCCCN2C(O)(c2ccccc2)C1 (configuration not stated) | 19 | -16 | 1 | 5 | 69* | 6 | 72* | 0
CCN1CCN(c2ccc(S(=O)(=O)N3CCCCC3)cc2NC(=O)/C=C/c2ccc(F)cc2)CC1 | 22 | 10 | 0 | -2 | 61* | 22 | 64* | 0
CCN1CCN(c2ccc(S(=O)(=O)N3CCCCC3)cc2NC(=O)CC(NC(C)=O)c2ccccc2)CC1 (configuration not stated) | 13 | 9 | 1 | 0 | 88* | 0 | 65* | 3
O=C(c1ccc(Cl)cc1)c1ccc(CN2C(=O)c3ccccc3C2=O)o1 | 0 | -165 | -3 | 0 | 0 | -2 | nt | nt
Cc1ccc(-n2c(Cc3cccs3)nnc2SCc2ccc(C#N)cc2)cc1 | nt | nt | -22 | -15 | nt | nt | nt | nt
COc1ccc(/C=C/S(=O)(=O)NCc2ccc(F)cc2)c(CNC(=O)OC(C)(C)C)c1 | nt | nt | -6 | -3 | nt | nt | nt | nt
CCOC(=O)c1ccc(NC(=O)CSc2nc(C)cc(=O)[nH]2)cc1 | 15 | 3 | nt | nt | 46* | -13 | 66* | 4
CCOC(=O)C1=C(c2ccccc2)N=c2s/c(=C\c3ccco3)c(=O)n2C1c1cccs1 (configuration not stated) | 13 | -15 | -10 | -3 | 42* | 17 | 19* | -3
COc1ccc(NC(=S)NCCCN2CCCC2)cc1 | -2 | 5 | 0 | -7 | 41* | -19 | -8 | 0
COCCCN1C(=O)[C@H](CC(=O)N2CCCCC2)[C@]2(C(=O)OC)CCCCC=C12 | nt | nt | 4 | 0 | nt | nt | nt | nt
